The supplement of paper PMC10849652
Of roughly 7,900 targets only a part is listed; those with a hit were picked by preference. About 0.6% of all pairs of compound and target were hits.

Tests used:
Assay in all cases: log2 fold change, soluble protein after heating vs DMSO (PISA); higher = thermal stabilisation; K562 cells, 10 uM, 30 min; active = over 0.2 and 3.5 SD of the protein, either way, in both replicates (recomputed)
[1] = compound: CC[C@@H]1C(=O)N(C)c2cnc(Nc3ccc(C(=O)NC4CCN(C)CC4)cc3OC)nc2N1C1CCCC1
Method in brief: (§1)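 Soluble protein was quantified by TMTpro 16plex LC-MS/MS after channel sums were equalised. It was obtained as the supernatant after 21,000xg for 90 min from pooled aliquots of K562 cells (2×10^6 cells/mL, 10 μM compound, 30 min) heated for 3 min across 48°C-58°C and extracted in PBS with 0.5% NP-40 at 4°C. Thermal stability values are relative to control samples and come from duplicates. They are given as log2 fold changes.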

[2] = compound: CC[C@@H]1C(=O)N(C)c2cnc(Nc3ccc(C(=O)N[C@H]4CC[C@H](N5CCN(CC6CC6)CC5)CC4)cc3OC)nc2N1C(C)C [volasertib]
Method in brief: as §1

[3] = compound: CC[C@H](C)N1C=C(C2=C(C=C(C=C21)C3=CN=C(C=C3)N4CCNCC4)C(=O)NCC5=C(C=C(NC5=O)C)C)C
Method in brief: as §1

[4] = compound: CC[C@H](C)[C@@H](C(=O)N[C@@H]([C@@H](C)O)C(=O)N[C@@H](CC(C)C)C(=O)[C@]1(CO1)C)NC(=O)[C@H]([C@@H](C)CC)N(C)C(=O)C [epoxomicin]
Method in brief: as §1

[5] = compound: CCn1c(C(=O)N(C2CC2)C2CC2)cc2c3c(ncn3C)c(Nc3cc(C)n(C)n3)nc21
Method in brief: as §1

[6] = compound: CCn1cc(-c2ccnc3[nH]c(-c4cccc(CN(C)C)c4)cc23)c(-c2ccc(NC(=O)N(C)C)cc2)n1
Method in brief: as §1

[7] = compound: CN(C)CC(=O)Nc1ccc2[nH]c(=O)c3ccccc3c2c1
Method in brief: as §1

[8] = compound: CN(CCOC1=CC=C(C=C1)C[C@H]2C(=O)NC(=O)S2)C3=CC=CC=N3 (racemic) [rosiglitazone]
Method in brief: as §1

[9] = compound: CN1C2=C(C3=C1C(=O)N(N=C3)CC4=CC(=CC=C4)N)SC(=C2)S(=O)C
Method in brief: as §1

[10] = compound: CN1CCC(CNc2ccc3ncc(-c4cccc(OC(F)(F)F)c4)n3n2)CC1
Method in brief: as §1

[11] = compound: CN1CCN(CCOc2cc(OC3CCOCC3)c3c(Nc4c(Cl)ccc5c4OCO5)ncnc3c2)CC1 [saracatinib]
Method in brief: as §1

[12] = compound: CN1CCN(c2nc(C3=C(c4c[nH]c5ccccc45)C(=O)NC3=O)c3ccccc3n2)CC1 [sotrastaurin]
Method in brief: as §1

[13] = compound: CN1CC[C@H](c2c(O)cc(O)c3c(=O)cc(-c4ccccc4Cl)oc23)[C@H](O)C1 [alvocidib]
Method in brief: as §1

[14] = compound: CN1CCc2c(c3ccccc3n2Cc2ccc(C(=O)NO)cc2)C1 [Tubastatin A]
Method in brief: as §1

[15] = compound: CNC(=O)C1=CC=CC=C1NC2=NC(=NC=C2Cl)NC3=C(C=C(C=C3)N4CCOCC4)OC
Method in brief: as §1

[16] = compound: CNC(=O)c1ccc(Nc2ncc(C(F)(F)F)c(NCc3nccnc3N(C)S(C)(=O)=O)n2)cc1 [defactinib]
Method in brief: as §1

[17] = compound: CNCc1ccc(-c2[nH]c3cc(F)cc4c3c2CCNC4=O)cc1 [rucaparib]
Method in brief: as §1

[18] = compound: CNc1nc(-c2ccc3c(N)n[nH]c3c2)cc(N2C[C@@H](C(=O)NC3CCCCC3)CC[C@H]2C)n1
Method in brief: as §1

[19] = compound: COC(=O)N[C@@H](C)CNc1nccc(-c2cn(C(C)C)nc2-c2cc(Cl)cc(NS(C)(=O)=O)c2F)n1 [encorafenib]
Method in brief: as §1

[20] = compound: COC(=O)[C@H](CCSC)NC(=O)C1=C(C=C(C=C1)NC[C@H](CS)N)C2=CC=CC=C2
Method in brief: as §1

Measured: log2 fold change

CNN3 (UniProt Q15417)
Sequence of UniProt Q15417 (Q15417 whole entry, looked up): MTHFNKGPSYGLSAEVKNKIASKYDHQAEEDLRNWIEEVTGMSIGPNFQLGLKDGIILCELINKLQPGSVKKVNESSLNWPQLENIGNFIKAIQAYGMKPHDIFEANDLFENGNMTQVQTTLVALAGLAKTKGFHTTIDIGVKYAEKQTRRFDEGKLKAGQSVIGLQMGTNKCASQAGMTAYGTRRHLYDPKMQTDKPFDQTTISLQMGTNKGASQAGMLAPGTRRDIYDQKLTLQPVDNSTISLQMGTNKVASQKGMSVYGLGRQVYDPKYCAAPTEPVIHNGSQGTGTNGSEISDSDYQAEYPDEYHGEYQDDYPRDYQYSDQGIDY
inactive: [1] -0.08 | [3] 0.072 | [4] 0.066 | [5] 0.005 | [6] 0.008 | [7] 0.106 | [8] 0.058 | [9] -0.018 | [10] -0.055 | [11] 0.063 | [12] -0.122 | [13] -0.017 | [14] 0.02 | [15] 0.036 | [16] -0.13 | [17] 0.048 | [18] 0.008 | [19] 0.009 | [20] 0
active: [2] -0.368

CPSF7 isoform 3 (UniProt Q8N684)
Sequence of UniProt Q8N684 (Q8N684 whole entry, looked up): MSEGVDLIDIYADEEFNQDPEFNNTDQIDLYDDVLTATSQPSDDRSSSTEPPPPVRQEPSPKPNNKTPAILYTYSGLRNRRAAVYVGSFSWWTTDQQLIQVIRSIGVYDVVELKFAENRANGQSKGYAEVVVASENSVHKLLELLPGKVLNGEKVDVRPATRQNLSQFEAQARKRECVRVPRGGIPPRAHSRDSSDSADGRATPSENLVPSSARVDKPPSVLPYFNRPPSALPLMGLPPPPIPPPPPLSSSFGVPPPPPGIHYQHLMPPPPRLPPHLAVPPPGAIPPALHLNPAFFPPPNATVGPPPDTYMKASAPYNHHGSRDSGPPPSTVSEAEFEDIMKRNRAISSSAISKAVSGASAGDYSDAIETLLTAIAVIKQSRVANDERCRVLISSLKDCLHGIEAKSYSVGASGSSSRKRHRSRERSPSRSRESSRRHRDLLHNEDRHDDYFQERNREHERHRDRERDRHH
inactive: [1] 0.077 | [2] 0.039 | [3] 0.053 | [4] -0.042 | [5] 0.004 | [6] -0.015 | [7] -0.014 | [8] -0.029 | [9] -0.001 | [10] 0.006 | [11] 0.006 | [12] 0.026 | [13] -0.018 | [14] 0.032 | [15] -0.071 | [16] 0.014 | [17] 0.033 | [18] -0.014 | [19] -0.014 | [20] -0.044

COPS4 (UniProt Q9BT78)
Sequence of UniProt Q9BT78 (Q9BT78 whole entry, looked up): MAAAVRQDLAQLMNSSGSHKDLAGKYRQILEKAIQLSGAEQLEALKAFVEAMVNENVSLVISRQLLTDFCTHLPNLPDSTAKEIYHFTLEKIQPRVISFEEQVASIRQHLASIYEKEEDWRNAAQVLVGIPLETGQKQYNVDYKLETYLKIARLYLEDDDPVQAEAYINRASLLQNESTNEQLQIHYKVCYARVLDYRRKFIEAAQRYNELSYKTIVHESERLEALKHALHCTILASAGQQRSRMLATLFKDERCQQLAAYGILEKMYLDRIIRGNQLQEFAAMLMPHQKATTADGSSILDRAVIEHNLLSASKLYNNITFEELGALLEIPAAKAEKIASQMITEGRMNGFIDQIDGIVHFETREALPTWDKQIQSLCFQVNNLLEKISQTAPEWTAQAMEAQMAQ
inactive: [1] -0.045 | [2] -0.007 | [3] 0.013 | [4] 0.047 | [5] 0.001 | [6] -0.022 | [7] 0.023 | [8] 0.018 | [9] -0.092 | [10] -0.007 | [11] 0.028 | [12] 0.008 | [13] -0.071 | [14] -0.011 | [15] -0.005 | [16] -0.015 | [17] 0.004 | [18] -0.006 | [19] -0.001 | [20] -0.007

CCAR2 isoform 2 (UniProt Q8N163)
Sequence of UniProt Q8N163 (Q8N163 whole entry, looked up): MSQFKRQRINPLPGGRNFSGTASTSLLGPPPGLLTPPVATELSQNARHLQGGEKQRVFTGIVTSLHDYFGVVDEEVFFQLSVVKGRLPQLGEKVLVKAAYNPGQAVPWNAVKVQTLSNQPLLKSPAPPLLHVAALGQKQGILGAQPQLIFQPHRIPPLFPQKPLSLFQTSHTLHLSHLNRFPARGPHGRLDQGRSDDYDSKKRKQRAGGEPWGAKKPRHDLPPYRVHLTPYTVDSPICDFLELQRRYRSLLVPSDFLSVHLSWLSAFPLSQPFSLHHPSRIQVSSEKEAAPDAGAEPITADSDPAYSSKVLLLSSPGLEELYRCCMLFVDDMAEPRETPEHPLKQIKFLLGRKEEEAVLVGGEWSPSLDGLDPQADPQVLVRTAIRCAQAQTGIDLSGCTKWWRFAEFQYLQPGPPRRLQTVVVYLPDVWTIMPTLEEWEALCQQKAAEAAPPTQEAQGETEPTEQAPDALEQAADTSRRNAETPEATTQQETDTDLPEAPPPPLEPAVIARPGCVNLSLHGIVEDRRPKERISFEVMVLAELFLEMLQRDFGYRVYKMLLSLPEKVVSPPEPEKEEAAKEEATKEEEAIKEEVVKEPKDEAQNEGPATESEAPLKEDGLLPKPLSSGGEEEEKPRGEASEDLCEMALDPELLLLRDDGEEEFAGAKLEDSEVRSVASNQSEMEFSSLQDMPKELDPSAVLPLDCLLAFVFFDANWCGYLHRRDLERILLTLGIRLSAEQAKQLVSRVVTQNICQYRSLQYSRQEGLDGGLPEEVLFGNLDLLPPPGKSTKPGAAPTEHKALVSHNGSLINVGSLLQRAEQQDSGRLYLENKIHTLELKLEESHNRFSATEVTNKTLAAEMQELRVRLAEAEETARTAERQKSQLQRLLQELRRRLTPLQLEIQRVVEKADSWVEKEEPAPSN
inactive: [1] -0.08 | [3] 0.031 | [4] -0.018 | [5] -0.057 | [6] -0.025 | [7] 0.044 | [8] 0.047 | [9] 0.003 | [10] -0.145 | [11] -0.102 | [12] -0.231 | [13] -0.254 | [14] 0.122 | [15] -0.083 | [17] -0.106 | [18] 0.031 | [19] -0.011 | [20] 0
active: [2] -0.343 | [16] -0.42

CHMP4C (UniProt Q96CF2)
Sequence of UniProt Q96CF2 (Q96CF2 whole entry, looked up): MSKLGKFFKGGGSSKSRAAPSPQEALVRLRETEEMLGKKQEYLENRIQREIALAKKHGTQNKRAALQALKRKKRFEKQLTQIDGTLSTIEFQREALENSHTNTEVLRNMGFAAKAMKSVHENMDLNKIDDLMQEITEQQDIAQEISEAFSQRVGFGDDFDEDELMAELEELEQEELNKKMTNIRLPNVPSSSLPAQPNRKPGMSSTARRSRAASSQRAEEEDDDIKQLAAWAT
inactive: [1] -0.23 | [2] -0.043 | [3] -0.014 | [4] -0.016 | [5] 0.06 | [6] -0.034 | [7] 0.005 | [8] 0.028 | [9] -0.206 | [10] -0.089 | [11] 0 | [12] 0.042 | [13] 0.02 | [14] -0.009 | [15] -0.173 | [16] -0.047 | [17] -0.032 | [18] -0.138 | [19] -0.097 | [20] 0.007

CAVIN1 (UniProt Q6NZI2)
Sequence of UniProt Q6NZI2 (Q6NZI2 whole entry, looked up): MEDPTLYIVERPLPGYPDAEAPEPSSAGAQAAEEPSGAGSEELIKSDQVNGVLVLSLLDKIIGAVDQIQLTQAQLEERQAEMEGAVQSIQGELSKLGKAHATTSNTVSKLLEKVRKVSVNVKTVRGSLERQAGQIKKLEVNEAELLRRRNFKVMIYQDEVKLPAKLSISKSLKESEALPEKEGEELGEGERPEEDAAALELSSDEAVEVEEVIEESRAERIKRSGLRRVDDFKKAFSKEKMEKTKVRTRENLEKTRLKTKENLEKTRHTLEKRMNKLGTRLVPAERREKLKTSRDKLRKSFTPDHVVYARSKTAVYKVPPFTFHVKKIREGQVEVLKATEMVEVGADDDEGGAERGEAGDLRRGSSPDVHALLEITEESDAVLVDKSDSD
inactive: [1] 0.072 | [2] 0.182 | [3] -0.007 | [4] -0.125 | [5] 0.013 | [6] 0.085 | [7] -0.06 | [8] -0.037 | [9] 0.124 | [10] -0.074 | [11] -0.065 | [12] -0.053 | [13] 0.101 | [14] 0.159 | [15] -0.015 | [16] 0.226 | [17] 0.098 | [18] 0.119 | [19] 0.122 | [20] 0.034

CDK13 (UniProt Q14004)
Sequence of UniProt Q14004 (Q14004 whole entry, looked up): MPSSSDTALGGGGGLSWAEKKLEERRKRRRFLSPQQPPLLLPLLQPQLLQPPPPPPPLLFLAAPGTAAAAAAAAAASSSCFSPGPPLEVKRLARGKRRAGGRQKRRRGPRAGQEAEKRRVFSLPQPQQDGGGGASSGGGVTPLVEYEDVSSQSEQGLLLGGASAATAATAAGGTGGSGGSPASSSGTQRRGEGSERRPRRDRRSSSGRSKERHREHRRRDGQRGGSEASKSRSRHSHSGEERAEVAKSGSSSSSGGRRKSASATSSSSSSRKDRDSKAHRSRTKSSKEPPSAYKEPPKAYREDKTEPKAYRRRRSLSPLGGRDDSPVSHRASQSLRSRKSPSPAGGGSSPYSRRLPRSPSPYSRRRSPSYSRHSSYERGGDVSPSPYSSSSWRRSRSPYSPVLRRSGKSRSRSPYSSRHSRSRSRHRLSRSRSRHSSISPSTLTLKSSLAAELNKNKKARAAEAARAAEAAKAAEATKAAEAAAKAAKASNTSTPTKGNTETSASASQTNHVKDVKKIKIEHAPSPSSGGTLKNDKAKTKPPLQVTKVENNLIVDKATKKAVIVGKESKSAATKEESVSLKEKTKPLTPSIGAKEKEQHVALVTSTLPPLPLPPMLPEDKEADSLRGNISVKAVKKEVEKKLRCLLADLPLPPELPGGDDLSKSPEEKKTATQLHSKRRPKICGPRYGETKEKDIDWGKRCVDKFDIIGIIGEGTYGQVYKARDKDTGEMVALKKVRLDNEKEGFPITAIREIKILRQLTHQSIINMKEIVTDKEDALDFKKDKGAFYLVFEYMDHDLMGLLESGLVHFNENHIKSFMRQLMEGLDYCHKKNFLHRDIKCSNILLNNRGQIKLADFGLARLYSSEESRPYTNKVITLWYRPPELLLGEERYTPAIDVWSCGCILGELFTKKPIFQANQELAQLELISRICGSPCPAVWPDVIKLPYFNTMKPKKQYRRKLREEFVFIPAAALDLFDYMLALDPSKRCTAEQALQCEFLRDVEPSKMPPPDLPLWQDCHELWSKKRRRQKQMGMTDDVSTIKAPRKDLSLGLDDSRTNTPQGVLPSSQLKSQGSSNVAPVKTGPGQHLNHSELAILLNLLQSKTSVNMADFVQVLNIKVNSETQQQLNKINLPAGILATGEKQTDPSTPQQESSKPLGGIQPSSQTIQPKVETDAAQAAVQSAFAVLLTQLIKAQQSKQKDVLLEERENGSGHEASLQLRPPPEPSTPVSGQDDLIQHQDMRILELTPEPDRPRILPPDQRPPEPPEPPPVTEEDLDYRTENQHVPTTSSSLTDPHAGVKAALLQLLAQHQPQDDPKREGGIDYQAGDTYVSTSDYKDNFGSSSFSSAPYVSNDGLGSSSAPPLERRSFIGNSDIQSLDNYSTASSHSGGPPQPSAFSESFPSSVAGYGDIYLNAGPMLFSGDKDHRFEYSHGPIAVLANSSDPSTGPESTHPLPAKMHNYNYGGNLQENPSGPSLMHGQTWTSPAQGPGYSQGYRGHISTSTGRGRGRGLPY
inactive: [1] 0.025 | [2] 0.09 | [3] 0.034 | [4] -0.032 | [5] 0.087 | [6] 0.018 | [7] 0.004 | [8] -0.002 | [9] 0.233 | [10] -0.047 | [11] -0.133 | [12] -0.121 | [13] -0.061 | [14] 0.042 | [15] -0.071 | [16] -0.01 | [17] 0.06 | [18] -0.129 | [19] 0.104 | [20] 0.036

CHAC2 (UniProt Q8WUX2)
Sequence of UniProt Q8WUX2 (Q8WUX2 whole entry, looked up): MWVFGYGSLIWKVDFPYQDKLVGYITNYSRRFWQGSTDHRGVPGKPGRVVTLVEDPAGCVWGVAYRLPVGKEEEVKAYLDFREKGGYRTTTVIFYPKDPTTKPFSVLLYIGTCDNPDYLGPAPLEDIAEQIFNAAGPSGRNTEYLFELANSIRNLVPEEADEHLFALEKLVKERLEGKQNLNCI
inactive: [2] -0.227 | [3] 0.035 | [4] -0.025 | [5] 0.039 | [6] -0.03 | [7] 0.002 | [8] 0.028 | [9] -0.04 | [10] 0.041 | [11] -0.016 | [12] -0.028 | [13] -0.075 | [14] -0.02 | [15] -0.02 | [16] -0.07 | [17] 0.122 | [18] -0.05 | [19] 0.237 | [20] 0.025
active: [1] -0.343
